In PubChem BioAssay (NCI):
The panel holds about 83,000 compounds, 20% with a hit somewhere; the sample as a whole holds those more often.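 Single-dose data. Exposure time 48 hours. Values below 10 considered active.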 Calls of active or inactive are those of the source.

System: LOX IMVI melanoma
Experiment: NCI-60 one-dose screen, 48 h (100 = growth as untreated, 0 = no growth, -100 = all killed)
Details: 10 µM unless noted

Structure (SMILES)	growth
Cc1ccc2c(c1)C(=O)/C(=C/c1ccc(OCC(=O)c3ccccc3)cc1)O2	102% (inactive)
O=C1C2CC=CCC2C(=O)N1CNc1ccc(Cl)cc1 (centres undefined)	77% (inactive)
O=C1C[C@H](Sc2nc(-c3ccc(F)cc3)cc(C(F)(F)F)n2)[C@H]2CO[C@@H]1O2	34.8% (inactive)
CCN(CC)CCCNc1cccc2c(SCc3ccccc3)ccnc12	24% (inactive)
Cc1cc(=O)oc2cc(Oc3nc(-c4cccs4)cn4c(-c5cccs5)cnc34)ccc12	38.4% (inactive)
CCCCN(CCCC)Cc1c(C)[nH]c2cc(OC)ccc2c1=O	97.1% (inactive)
CCCCCCCCCCCCCC1=NCCN1CCO	-52.8% (active)
CCN1CCN(Cc2ccc(NC(=O)Nc3nc4ccc(Oc5ccnc(C(=O)NC)c5)cc4s3)cc2C(F)(F)F)CC1	-78.9% (active)
CCCCN(CCCC)CCC(C)(O)c1cc2ccccc2c2ccccc12 (centres undefined)	45.7% (inactive)
CCCCN(CC)CCCCCCCCCCN1CCCc2cc(OC)ccc21	15% (inactive)
N#Cc1ccc(NC(=O)Nc2ccc(Cc3ccc(NC(=O)Nc4ccc(C#N)cc4)cc3)cc2)cc1	-67.6% (active)
Clc1nc(Cl)c2c3c(sc2n1)CCCC3	13.4% (inactive)
CCN(CC)c1ccc(/C=C/C2=[N+](C)c3ccccc3C2(C)C)cc1	13.3% (inactive)
COc1ccc(OCC(=O)Nc2ccc(-c3nc4ccccc4s3)cc2C)cc1	89% (inactive)
COc1cc(-c2nc3ccccc3s2)ccc1NC(=O)COc1ccc(Cl)cc1	64.7% (inactive)
CCN(CC)CC(O)CNc1c2ccc([N+](=O)[O-])cc2nc2cc(OC)c(OC)cc12 (centres undefined)	-40.2% (active)
Cc1ccc(/C=C2\Oc3cc(OCC(=O)c4ccc(Cl)cc4)ccc3C2=O)cc1	98.8% (inactive)
O=c1c(/C=C/c2ccco2)nnc(SCCN2CCOCC2)n1/N=C/c1ccc([N+](=O)[O-])cc1	106% (inactive)
CNC(=O)c1cc(Oc2ccc3nc(NC(=O)Nc4ccc(CN5CCOCC5)c(C(F)(F)F)c4)sc3c2)ccn1	16.7% (inactive)
Cc1ccc(SCN2CCN(c3cccc(Cl)c3)CC2)cc1	81.6% (inactive)

Structure (SMILES)	growth
COC1=CC(=O)C(OC)=C(OC)C1=O	84.6% (inactive)
CN(CC(=O)N(Cc1ccc(C2CCCCC2)cc1)c1ccc(C(=O)NO)cc1)S(=O)(=O)c1c(F)c(F)c(F)c(F)c1F	-8.7% (active)
O=C1Nc2c(ccc(Cl)c2Cl)/C1=C/c1cc(Br)c(O)c(Br)c1	59.6% (inactive)
Oc1ccccc1N=Cc1c(O)ccc2ccccc12	61.7% (inactive)
c1ccc(CSc2ncnc3nc[nH]c23)nc1	106% (inactive)
CCN(CC)c1ccc(CNc2cc(C)nc3ccc(OC)cc23)cc1	24.7% (inactive)
CN(C)c1ccc(/C=C(\C#N)c2nc3ccccc3s2)cc1	113% (inactive)
CC1CN(Cc2ccco2)C(=S)N(c2ccccc2)C1=O (centres undefined)	94.1% (inactive)
C=C1CC[C@@H]2[C@](C)(COC(C)=O)[C@H](OC(C)=O)CC[C@@]2(C)[C@@H]1CC(NCc1ccc(F)cc1)C1=CCOC1=O (some centres undefined)	9.33% (active)
O=C(O)c1cccnc1Br	96.6% (inactive)
C=CC[N+]1(CC)CCN=C1CCCCCCCCCCCCCCCCC (centres undefined)	-96.3% (active)
O=C1/C(=C\c2cn(C(=O)c3ccc(Cl)cc3)c3ccccc23)c2ccccc2N1c1c(Cl)cccc1Cl	97.7% (inactive)
CSc1[nH]c2ncnc(N)c2c1C#N	109% (inactive)
Cn1c2ccccc2c2c3c(c4c5ccccc5[nH]c4c21)C(=O)N(N)C3=O	23.4% (inactive)
CC(=O)CC(C)(C)c1ccc(Cl)cc1	97.3% (inactive)
OC(c1cc(-c2ccccc2)nc2ccc(Cl)cc12)C1CCCCN1 (centres undefined)	-83.2% (active)
CCN(CC)Cc1cc(Nc2c3ccccc3nc3cc(Cl)ccc23)ccc1O	-86.5% (active)
O=[N+]([O-])c1c(F)cccc1Nc1cccc(F)c1	102% (inactive)
COc1ccc(-c2cn3c(-c4ccc(OC)cc4)cnc3c(Oc3ccc4c(C)cc(=O)oc4c3)n2)cc1	8.02% (active)
